Bioassay records deposited in PubChem BioAssay by National Center for Advancing Translational Sciences (NCATS).
An excerpt weighted towards active compounds, which were near 3% of everything screened.
IP6K1 inhibitor = Primary qHTS assay for small molecule inhibitors of Inositol hexaphosphate kinase 1 (IP6K1). Inositol hexakisphosphate kinase 1 (Homo sapiens), Q92551. IP6K1 kinase, ADP-Glo luminescence, 2 h; stronger effect = lower value. activity change, % (series mostly up to about 58 µM). 140,000 tested, 0.81% active. AID 1645851, 2021; in the data active = activity change below about -25%; also: % is scaled to controls: 0 for no effect and ±100 for the full control effect
Target sequence (Q92551 whole entry, looked up): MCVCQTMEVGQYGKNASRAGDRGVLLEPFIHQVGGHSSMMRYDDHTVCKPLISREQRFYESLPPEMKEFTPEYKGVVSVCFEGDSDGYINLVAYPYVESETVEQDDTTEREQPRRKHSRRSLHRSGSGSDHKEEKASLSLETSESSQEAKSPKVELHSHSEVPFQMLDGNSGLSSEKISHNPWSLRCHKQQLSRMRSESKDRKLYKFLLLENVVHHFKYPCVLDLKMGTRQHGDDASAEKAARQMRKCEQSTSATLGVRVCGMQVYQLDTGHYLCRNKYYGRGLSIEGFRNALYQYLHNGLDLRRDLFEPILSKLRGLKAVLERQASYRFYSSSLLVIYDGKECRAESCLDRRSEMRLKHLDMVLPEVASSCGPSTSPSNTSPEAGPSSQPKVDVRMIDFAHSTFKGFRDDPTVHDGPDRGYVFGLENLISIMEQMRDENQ
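ADP-Glo luminescence measures ADP made by human IP6K1 during a 2 h RT reaction with ATP/IP6 (mix at 1.3 mM/130 uM); top library doses 57.5 and 19.1 uM final.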
KDM5B inh = Primary screen for KDM5B Histone Demethylases FDH-coupled qHTS. Lysine-specific demethylase 5B (Homo sapiens), Q9UGL1. Potency, µM (top dose mostly 57.7 µM), actives largely listed as inhibitors. KDM5B demethylase, FDH-coupled NADH fluorescence (FDH is formaldehyde dehydrogenase). 220,000 tested, 2.6% active; also: potency is read from the fitted curve at half-maximal effect; 0% is about no effect; nearly all actives have a fitted effect of over 70% in size
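Inhibition is measured as reduced NADH fluorescence generation from FDH coupling to formaldehyde release. Truncated KDM5BΔAP at 200 nM final acts on H3K4me3 peptide (12.5 µM in substrate mix) in pH 7.5 HEPES buffer with Tween-20, 30 min, room temperature.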
SNCA viab count = GF-AFC viability counterscreen for inhibitors of alpha-synuclein gene (SNCA) expression; HEK-293-SNCA-luc viability, GF-AFC fluorescence, 24 h; Potency, µM (highest dose often 57.1 µM), without a hit: at the highest dose activity change, negative = cytotoxicity, hits mostly cytotoxic; 150,000 tested, 0.12% active; AID 1671193, 2021;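 also: potency is read from the fitted curve at half-maximal effect; 0% = DMSO-treated cells and -100% = medium-only wells without cells; nearly all actives have a fitted effect of over 30% in size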
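HEK-293-SNCA-luc cells (1500/well) plated 24 h, then exposed 24 h to a dilution series; GF-AFC added 30 min at 37C, fluorescence 405/540 nm; normalised to medium-only and DMSO wells, Hill fit.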
SNCA expr inh = Primary qHTS assay for inhibitors of alpha-synuclein gene (SNCA) expression | HEK-293 SNCA-luciferase knock-in, luminescence, 24 h | AID 1671194, 2021 | 140,000 tested, 0.17% active | Potency, µM (top dose mostly 57.2 µM), without a hit: top-dose activity change, negative = inhibition, usual class: inhibitors;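 also: potency is read from the fitted curve at half-maximal effect; plate controls were DMSO cells for no effect and cell-free wells for full effect; nearly all actives have a fitted effect of over 45% in size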
Starred values were filed as active, the others as inactive; i = inactive; ? = inconclusive; nt = no result shown; [ ] = another dose, or the depositor's remark. Unless noted, calls follow the shape of the dose curve; as a rule, active = well fitted curve in the direction sought with a large enough effect; inconclusive = small, poorly fitted or top-dose-only effect, or another doubt; inactive = no such curve, though single readings can be large; an effect the other way counts as inactive or inconclusive.

SMILES	IP6K1 inhibitor	KDM5B inh	SNCA viab count	SNCA expr inh
CC(C)c1nc2ccc(C(=O)NCCCN3CCN(c4ccc(F)cc4)CC3)cc2o1	17.1	i	10.3%	0.4%
COc1ccc(C(=O)Nc2nc3c(s2)C[C@@H]2[C@](C)(CO)[C@H](O)CC[C@@]2(C)[C@@H]3CC(=O)N2CCOCC2)cc1	15.9	?	2.7%	63.8%
Cn1ncc2c(C(=O)NCC(=O)OC(C)(C)C)cc(-c3ccccc3C(F)(F)F)nc21	7.7	nt	nt	nt
CC(C)CC(=O)NC1CCN(c2cn[nH]c(=O)c2)CC1	-0.8	i	?	29.8%
Cc1noc(C)c1-c1cc(-c2cccc(N3CCOCC3)c2)cn2cncc12	-13.1	35.5µM*	-5.7%[87.6 µM]	5.1%[87.6 µM]
COC(=O)CCOc1ccc(S(=O)(=O)Nc2c(F)cccc2F)cc1	nt	i	nt	nt
COc1ccc(NC(=O)c2nc3sccn3c2-c2cccc(C(F)(F)F)c2)cc1	7.3	nt	22.4µM*	-28.2%
CCc1noc(-c2cccn3c(CNC(=O)c4cccnc4)nnc23)n1	11.6	31.6µM*	-1.9%	9.3%
Cn1ncc2c(C(=O)NCCCNC(=O)OC(C)(C)C)cc(-c3ccc(F)cc3)nc21	4.7	nt	nt	nt
CC1=C[C@@H](CN(C)C)[C@H](C(C)C)C[C@H]1Cc1nc2ncc(Cl)cc2[nH]1	-5.6	i	-14.1%[87.6 µM]	5.9%[87.6 µM]
C#CCNC(=O)c1cc(-c2ccccc2)nc2c1cnn2C	-4.2	nt	-15.7%[87.6 µM]	29.4%[87.6 µM]
CC(C)(C)C1CCC(=NNC(=S)NC2CCCCC2)CC1 (stereo not given)	nt	i	nt	nt
COc1ccc(CN[C@H]2C[C@H]3C(=O)NC[C@@H](CCC(=O)NCc4ccccc4)N3C2)cc1	3.6	35.5µM*	-2.3%	26.8%
O=C(CCc1ccccc1)NCC(=O)N1CCN(c2ccccn2)CC1	19.0	?	-10.6%	16.2%
OC1(CN2CCCN(c3nc4ccccc4s3)CC2)CNCCOC1 (stereo not given)	1.0	i	9.1%	113.4%
OCCC1CN(c2cc(C(F)(F)F)ccn2)CCN1CC1CCCCC1 (stereo not given)	6.5	22.4µM*	2.5%	28.1%
CC(C)NC(=O)c1nc(C(C)(C)C)c2ccccn12	-9.6	112µM*	7.1%[87.6 µM]	2.2%[87.6 µM]
CNC(=O)c1cc(-c2ccccc2F)cc2c1OCCN2Cc1cccnc1	-5.8	39.8µM*	?	-6.3%[87.6 µM]
COC[C@@H]1CN(c2ncccn2)C[C@H]1C(=O)NCc1c(C)n[nH]c1C	0.0	28.2µM*	-14.5%	24.6%
CCOC(=O)[C@H]1[C@@H](O)C(=O)N(Cc2ccccc2)C12CCN(C(=O)OCc1ccccc1)CC2	5.3	nt	nt	nt
Cc1ccsc1CN1CCCCC12Cc1ccccc1CNC2=O (stereo not given)	4.7	?	-22.2%	-3.7%
COc1ccc(CCN(C)C(=O)CC(c2cccc(F)c2)c2cn(C)c3ccccc23)cc1OC (stereo not given)	2.4	i	-14.0%	11.5%
COc1ccc(-c2ccc3c(c2)C(=O)N2CCN(C(=O)C4CCCCC4)C[C@@H]2C(=O)N3)cc1	-8.1	?	-8.6%	-22.4%
CN1CCCC2(C1)CN(C)c1ccc(C(=O)NCCc3ccccc3)cc12 (stereo not given)	9.0	31.6µM*	-0.7%[87.6 µM]	11.5%[87.6 µM]
Cc1cccc2c(C(=O)N3CCN(Cc4ccccc4)CC3)cc(-c3cccnc3)nc12	nt	i	nt	nt
COc1ccc(C(=O)NCc2nnc3cc(-c4nc(C(C)C)no4)ccn23)cc1F	33.3	10µM*	2.9%	1.4%
Cc1ccc(S(=O)(=O)N(Cc2ccc(C(=O)NC3CC3)cc2)C2CC2)c(C)c1	nt	i	nt	nt
Cc1cccc(C)c1OCc1cc(=O)n2c(-c3ccccc3)csc2n1	-11.1	i	6.2%	-4.5%
Cc1nn2c(=O)cc(COC(=O)c3ccc(C(C)(C)C)cc3)nc2s1	13.0	i	-4.5%	20.3%
